“And” between values parts separate entries of the source, which are not always exact repeats. Equal values may be shown once. Hit rate of the full screen: of about 5,500 compounds, about 2,000 (36%) were called active. Another 18% or so got no clear call; they are omitted. Rule as the data show it: active = normalized growth mostly below about 0.91 (no sharp cut-off); inconclusive = no clear call, values can overlap the other calls; inactive = mostly above about 0.92. The list shows a part of the results.
Assay: chemical genetic growth profiling, strain panel (AID 1159580);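 also: tested at 20 µM; growth read once vehicle control cultures reached saturation at 30 °C; 1 = growth at the plate median or of vehicle wells; lower values mean less growth of the strain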
Conditions: S. cerevisiae deletion strains, growth OD

Measured: normalized growth

Nc1ncnc2c1ncn2C1O[C@H](COP(=O)(O)O)[C@@H](O)[C@H]1O (stereo partly specified)
active: locus YCL029C, strain bik1, active compounds read low 0.523 | locus YDL192W, strain arf1, active compounds read low 0.811 | locus YDR101C, strain arx1, active compounds read low 0.589 | locus YDR318W, strain mcm21, active compounds read low 0.73 | locus YDR388W, active compounds read low 0.209 | locus YDR502C, strain sam2, active compounds read low 0.632 | locus YER110C, active compounds read low 0.798 | locus YGL086W, strain mad1, active compounds read low 0.74 | locus YGR135W, strain pre9, active compounds read low 0.776 | locus YHR079C, strain IRE1 (second series), active compounds read low 0.345 | locus YHR200W, strain rpn10, active compounds read low 0.911 | locus YIR030C, strain dcg1, active compounds read low 0.648 | locus YJL168C, strain set2, active compounds read low 0.927
inactive: locus YAL013W, strain DEP1, active compounds read low 1.01 | locus YAL021C, strain ccr4, active compounds read low 0.996 | locus YAL026C, strain drs2, active compounds read low 1 | locus YAL030W, strain snc1, active compounds read low 0.997 | locus YBL061C, strain skt5, active compounds read low 0.999 | locus YBR009C, strain hhf1, active compounds read low 0.95 | locus YBR021W, strain FUR4, active compounds read low 1.01 | locus YBR023C, strain chs3, active compounds read low 0.99 | locus YBR171W, strain sec66, active compounds read low 1 | locus YBR229C, strain ROT2, active compounds read low 1.01 | locus YBR231C, strain swc5, active compounds read low 1.01 | locus YBR279W, strain paf1, active compounds read low 0.999 | locus YCL011C, strain gbp2, active compounds read low 0.991 | locus YCL016C, strain dcc1, active compounds read low 0.982 | locus YCL069W, strain vba3, active compounds read low 0.996 | locus YCR088W, strain abp1, active compounds read low 0.988 | locus YDL005C, strain med2, active compounds read low 1.03 | locus YDL035C, strain GPR1, active compounds read low 1.04 | locus YDL040C, strain nat1, active compounds read low 1 | locus YDL074C, strain BRE1, active compounds read low 1.03 | locus YDL101C, strain DUN1, active compounds read low 1.01 | locus YDL134C, strain PPH21, active compounds read low 1.02 | locus YDL185W, strain tfp1, active compounds read low 0.992 | locus YDR001C, strain nth1, active compounds read low 0.997 | locus YDR069C, strain doa4, active compounds read low 1.04 | locus YDR137W, strain rgp1, active compounds read low 1 | locus YDR150W, strain NUM1, active compounds read low 1.02 | locus YDR159W, strain sac3, active compounds read low 0.95 | locus YDR162C, strain NBP2, active compounds read low 1.01 | locus YDR195W, strain ref2 1.01 | locus YDR297W, strain sur2, active compounds read low 1.01 | locus YDR334W, strain swr1, active compounds read low 1 | locus YDR335W, strain msn5, active compounds read low 1 | locus YDR392W, strain spt3, active compounds read low 0.95 | locus YEL003W, strain gim4, active compounds read low 1 | locus YEL037C, strain rad23, active compounds read low 0.993 | locus YEL061C, strain CIN8 (second series), active compounds read low 1 | locus YEL061C, strain CIN8, active compounds read low 1.01 | locus YER015W, strain faa2, active compounds read low 0.987 | locus YER016W, strain bim1, active compounds read low 0.97 | locus YER111C, strain swi4, active compounds read low 0.991 | locus YER155C, strain BEM2 (second series), active compounds read low 1.05 | locus YER155C, strain BEM2, active compounds read low 1.01 | locus YER167W, strain BCK2, active compounds read low 1.03 | locus YFR010W, strain ubp6, active compounds read low 1.01 | locus YGL078C, strain dbp3, active compounds read low 0.993 | locus YGL167C, strain pmr1, active compounds read low 1 | locus YGL173C, strain kem1, active compounds read low 0.995 | locus YGL227W, strain vid30, active compounds read low 1.01 | locus YGL240W, strain doc1, active compounds read low 1.04 | locus YGL248W, strain PDE1, active compounds read low 1.02 | locus YGL253W, strain hxk2, active compounds read low 0.972 | locus YGR078C, strain PAC10, active compounds read low 1.02 | locus YGR229C, strain SMI1, active compounds read low 1.03 | locus YGR252W, strain gcn5, active compounds read low 0.987 | locus YHR013C, strain ard1, active compounds read low 0.965 | locus YHR027C, strain rpn1, active compounds read low 1 | locus YHR030C, strain SLT2, active compounds read low 1.01 | locus YHR079C, strain IRE1, active compounds read low 1.02 | locus YHR094C, strain hxt1, active compounds read low 0.955 | locus YHR129C, strain ARP1, active compounds read low 1.01 | locus YHR142W, strain chs7, active compounds read low 1.01 | locus YIL066C, strain RNR3, active compounds read low 1.03 | locus YIL073C, strain SPO22, active compounds read low 1.03 | locus YIL125W, strain kgd1, active compounds read low 0.999 | locus YJL092W, strain hpr5, active compounds read low 1 | locus YJL095W, strain BCK1 (second series), active compounds read low 0.996 | locus YJL095W, strain BCK1, active compounds read low 0.99 and 0.989 | locus YJL115W, strain asf1, active compounds read low 0.998 | locus YJL129C, strain trk1, active compounds read low 1 | locus YJL134W, strain LCB3, active compounds read low 1.01 | locus YJL154C, strain vps35, active compounds read low 0.999 | locus YJL164C, strain tpk1, active compounds read low 0.967 | locus YJL166W, strain qcr8, active compounds read low 1.03 | locus YJL187C, strain SWE1 (second series), active compounds read low 1.03 | locus YJL187C, strain SWE1, active compounds read low 0.996 | locus YJR043C, strain POL32, active compounds read low 1 | locus YJR066W, strain TOR1, active compounds read low 0.965
